Records with an inconclusive call do not appear. Active and inactive are the calls of the source. Unless noted, calls come from the whole dose curve.
Experiment: Cell Viability - BJ (AID 421);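 note: cells exposed to compound for 40 hours at 37 °C before readout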
Conditions: BJ fibroblast viability, qHTS
How it was run: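 Quantitative HTS: ATP depletion in BJ cells after 40 hr compound exposure in complete culture medium, detected with CellTiter-Glo; AC50 from standard Hill fits.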
Potency is the fitted concentration of half-maximal effect.

| SMILES | Potency |
| --- | --- |
| Oc1ccc2cc(SSc3ccc4cc(O)ccc4c3)ccc2c1 | 49.1 µM (active) |
| Nc1ccc2cc3ccccc3cc2c1 | > 92 µM (inactive) |
| CN(C)c1ccc(C2(c3ccc(N(C)C)cc3)OC(=O)c3cc(N(C)C)ccc32)cc1 | > 92 µM (inactive) |
| CO[C@H]1/C=C/O[C@@]2(C)Oc3c(C)c(O)c4c(O)c(c5c(c4c3C2=O)NC2(CCN(CC(C)C)CC2)N=5)=NC(=O)/C(C)=C\C=C\[C@H](C)[C@H](O)[C@@H](C)[C@@H](O)[C@@H](C)[C@H](OC(C)=O)[C@@H]1C | > 92 µM (inactive) |
| Cc1cc(O)c(C(C)(C)C)cc1Sc1cc(C(C)(C)C)c(O)cc1C | 43.8 µM (active) |
| C=C(C)c1ccccc1 | > 92 µM (inactive) |
| O=C1OC2(c3cc(Br)c(O)c(Br)c3Oc3c2cc(Br)c(O)c3Br)c2c(Cl)c(Cl)c(Cl)c(Cl)c21 | > 92 µM (inactive) |
| c1cc(OCC2CO2)cc(OCC2CO2)c1 (stereo not drawn) | 27.4 µM (active) |
| ClC1=C(Cl)C(Cl)(Cl)C(Cl)=C1Cl | > 92 µM (inactive) |
| C=CC(=O)OCCOCCOC(=O)C=C | 35.8 µM (active) |
| C/C=C1\C(=O)C[C@H]2[C@@H]3CCC4=CC(=O)CC[C@]4(C)[C@H]3CC[C@]12C | > 92 µM (inactive) |
| O=C1OC(O)C(C(Cl)Cl)=C1Cl (stereo not drawn) | 41.2 µM (active) |
| CC(=O)Nc1ccc(C(=O)CCl)cc1 | 36.2 µM (active) |
| CCC(C)Nc1ccc(NC(C)CC)cc1 (stereo not drawn) | 14 µM (active) |
| O=C=Nc1ccc(Cc2ccc(N=C=O)cc2)cc1 | > 92 µM (inactive) |
| c1ccc2c(c1)ccc1cc3c(ccc4ccccc43)cc12 | > 92 µM (inactive) |
| CC/C(=C(\c1ccccc1)c1ccc(OCCN(C)C)cc1)c1ccc(O)cc1 | 45.1 µM (active) |
| c1ccc2c(c1)-c1cccc3c1c-2cc1ccccc13 | > 92 µM (inactive) |
| O=[N+]([O-])c1cc([N+](=O)[O-])c2ccc(S(=O)(=O)O)cc2c1O | > 92 µM (inactive) |
| O=Cc1ccc(Cl)c(Cl)c1 | > 92 µM (inactive) |

Experiment: Cell Viability - Jurkat (AID 426;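 active = dose-dependent loss of cell ATP signal giving a full or clear fitted curve, ranked by lower potency value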;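 note: cells exposed to compound for 40 hours at 37 °C before ATP read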)
Conditions: qHTS
How it was run: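 Cytotoxicity taken as drop in cellular ATP (CellTiter-Glo luminescence, 20 min room temperature) after 40 hr, 37C treatment of 5000 Jurkat Clone E6-1 cells per well; concentration-response fitted with Hill equation for AC50.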

| SMILES | Potency |
| --- | --- |
| Oc1ccc2cc(SSc3ccc4cc(O)ccc4c3)ccc2c1 | 36.7 µM (active) |
| Nc1ccc2cc3ccccc3cc2c1 | > 92 µM (inactive) |
| CN(C)c1ccc(C2(c3ccc(N(C)C)cc3)OC(=O)c3cc(N(C)C)ccc32)cc1 | > 92 µM (inactive) |
| Cc1cc(Nc2ccc(O)cc2)ccc1N | 7.82 µM (active) |
| Cc1cc(O)c(C(C)(C)C)cc1Sc1cc(C(C)(C)C)c(O)cc1C | 16.3 µM (active) |
| C=C(C)c1ccccc1 | > 92 µM (inactive) |
| c1cc(OCC2CO2)cc(OCC2CO2)c1 (stereo not drawn) | 41.9 µM (active) |
| ClC1=C(Cl)C(Cl)(Cl)C(Cl)=C1Cl | 1.88 µM (active) |
| C=CC(=O)OCCOCCOC(=O)C=C | 7.5 µM (active) |
| O=C1OC(O)C(C(Cl)Cl)=C1Cl (stereo not drawn) | 21.3 µM (active) |
| CNc1ccc(O)cc1 | 2.14 µM (active) |
| CC(=O)Nc1ccc(C(=O)CCl)cc1 | 2.44 µM (active) |
| CCC(C)Nc1ccc(NC(C)CC)cc1 (stereo not drawn) | 3.09 µM (active) |
| O=C=Nc1ccc(Cc2ccc(N=C=O)cc2)cc1 | > 92 µM (inactive) |
| c1ccc2c(c1)ccc1cc3c(ccc4ccccc43)cc12 | > 92 µM (inactive) |
| CC/C(=C(\c1ccccc1)c1ccc(OCCN(C)C)cc1)c1ccc(O)cc1 | 40.8 µM (active) |
| c1ccc2c(c1)-c1cccc3c1c-2cc1ccccc13 | > 92 µM (inactive) |
| O=[N+]([O-])c1cc([N+](=O)[O-])c2ccc(S(=O)(=O)O)cc2c1O | > 92 µM (inactive) |

Reference: PubChem BioAssay (NCATS)
